Experimental findings from PubChem BioAssay (NCI) are described below.

Where “and” joins values, the source holds several entries; their conditions need not be identical. Equal values may be shown once. About 83,000 compounds went through this panel and 20% of them were active in at least one assay; those are over-represented in the sample as a whole.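 Compound tested at a single concentration for 48 hours in 96-well plates; a percent growth value below 10 was scored as active.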 Values without a mark were called inactive. Calls of active or inactive are those of the source.

This assay deals with COLO 205 colon. Description: NCI-60 one-dose screen, 48 h (100 = growth as untreated, 0 = no growth, -100 = all killed). The conditions noted are these: 10 µM unless noted.
Turning to `O=C(O)C1C2CCC1C(O)C2` (centres undefined), the growth was 102% and 106%. With `CC1=C2[C@@H](CC1)[C@]1(C)O[C@@](C3CC3)(C[C@H]1OC(=O)CO)[C@H]2OC(=O)/C=C/c1ccccc1` the figure was 116%; with `CON1CCC[C@]2(C)[C@H]3CC[C@@H]4[C@H]5[C@@H](O)C(C)(C)CC[C@]5(CO)CC[C@@]4(C)[C@]3(C)CC[C@H]2C1(C)C`, 105%; with `O=C(Nc1ccccc1C(=O)N/N=C(\c1ccccc1)c1ccccn1)c1ccccc1`, 5.09% (active). With `CNC(=O)c1cc(Oc2ccc3nc(NC(=O)Nc4ccc(C(F)(F)F)cc4)sc3c2)ccn1` the figure was 58.7%; with `COc1cc(CO)cc2cc3ccccc3nc12`, 107%.

As for `Cc1ccc(S(=O)(=O)OC[C@@]2(C)CC[C@]3(C)CC[C@]4(C)C(=CC[C@@H]5[C@@]6(C)CCCNC(C)(C)[C@@H]6CC[C@]54C)[C@@H]3C2)cc1`, the growth was -82.6% (active). With `O=C1C(c2c[nH]c3ccccc23)=C(c2coc3cc(Br)ccc23)C(=O)N1O` the figure was 117%; with `Cc1ccc(Cc2cnc(NC(=O)c3cc(C)oc3C)s2)cc1`, 115%; with `CN(Cc1ccccc1)c1nc(Cl)c(C2CC(c3ccc4c(c3)OCO4)=NN2c2cc(Cl)cc(Cl)c2)s1` (centres undefined), 93.6%. Consider `COc1ccc(/C=C/C(=O)c2cc3c(N)c(C(=O)Nc4ccccc4Cl)sc3nc2C)cc1`, for which the growth was 69.8%. For `COc1ccc(/C=N/NC(=O)CN2CCN(c3cc4c(cc3F)c(=O)c(C(=O)O)cn4C3CC3)CC2)cc1O` the value was 112%; for `COc1ccc(-c2csc(NC(=O)CN3CCN(CCO)CC3)n2)cc1NS(=O)(=O)c1cccc2c(N(C)C)cccc12`, 62%; for `COc1cccc(NC(=O)c2sc3nc(C)c(C(O)c4ccccc4)cc3c2N)c1` (centres undefined), 5.41% (active). `COc1ccc(N2CCN(S(=O)(=O)c3oc(-c4ccccc4)nc3C#N)CC2)cc1`: the growth was 80%. For `O=S(=O)(O)c1ccc(N=Nc2ccc(N=Nc3cccc4ccccc34)c(S(=O)(=O)O)c2)cc1` the value was 100%; for `O=C1/C(=C/c2ccc(F)c(F)c2)CN(C(=O)C(Cl)Cl)C/C1=C\c1ccc(F)c(F)c1`, -85.8% (active); for `O=S(=O)(Nc1cc(Sc2cccc3cccnc23)c(O)c2ccccc12)c1ccc(F)cc1`, -64.6% (active).

Take `COc1cc(Cl)cc(-c2nn(C(=O)NS(=O)(=O)c3ccc(Cl)cc3)cc2-c2ccncc2)c1`: the growth was 72.1%. For `CCN1CCN(CC(=O)Nc2nc3ccc(NCc4ccc(C)cc4)cc3s2)CC1` the value was 16.3%. As for `COc1cc(-c2nc(SCCC(C)C)nc(Nc3ccc(F)cc3)c2C#N)cc(OC)c1OC`, the growth is 79.6%. For `O=C(/C=C/c1ccc([N+](=O)[O-])cc1)c1ccccc1` the value was 87.2%; for `COc1cc(-c2nn(-c3cccc(NC(=O)CCN4CCN(C)CC4)c3)cc2-c2ccncc2)ccc1Cl`, -31.6% (active). For `N#CC(Cc1cccc2ccccc12)c1cc2ccccc2[nH]1` (centres undefined) the value was 105%; for `C#CCOCC1CN(C)C(=O)O1` (centres undefined), 123%; for `Cc1ccc(/C=C/c2c(C(=O)/C=C/c3ccccc3)c(C)nc3ccccc23)cc1`, 12.7%. In the case of `Cc1ccc(-c2nc(C#N)c(S(=O)(=O)N(C)C)o2)cc1`, the growth is 16.7%. With `O=C(Nc1ncc(Cc2cccc(C(F)(F)F)c2)s1)c1ccc(-n2cnnn2)cc1` the figure was 121%; with `COc1c(F)cc(-n2c(C(=O)N3CC(F)C3)cc3cccnc32)cc1F`, 118%. For `N=C1/C(=C2\NC3C=CC=CC3S2)C(c2ccc(Cl)cc2)C2C(=O)N(c3ccccc3)C(=S)N12` (centres undefined), the growth is 113%. With `COc1ccc(Cl)cc1Nc1nc(C(F)(F)F)ccc1C(=O)N/N=C/c1ccc(N(C)C)cc1` the figure was 92.2%; with `Cc1ccc(NC(=O)c2ccc(CN3CCN(C)CC3)cc2)cc1Nc1nccc(-c2cccnc2)n1`, 101% and 78.3%. As for `C=C1C(=O)O[C@H]2[C@H]1CC/C(COC(=O)NCCCCNC(=O)OC/C1=C/CC[C@@]3(C)O[C@H]3[C@H]3OC(=O)C(=C)[C@@H]3CC1)=C\CC[C@@]1(C)O[C@@H]21`, the growth was -43.4% (active). With `C[C@@H]1O[C@@H](O[C@H]2[C@@H](OC(=O)[C@]34CCC(C)(C)C[C@H]3C3=CC[C@@H]5[C@@]6(C)C[C@H](O)[C@H](O[C@@H]7O[C@H](CO)[C@@H](O)[C@H](O)[C@H]7O)[C@@](C)(CO)[C@@H]6CC[C@@]5(C)[C@]3(C)C[C@H]4O)OC[C@@H](O)[C@@H]2O)[C@H](O)[C@H](O[C@@H]2OC[C@@H](O)[C@H](O[C@@H]3OC[C@](O)(CO)[C@H]3O[C@@H]3OC[C@@H](O)[C@H](O)[C@H]3O)[C@H]2O)[C@H]1O[C@@H]1OC[C@](O)(CO)[C@H]1O` the figure was 2.01% (active). For `NC(=O)c1c(NC(=O)/C=C/c2cccs2)sc2c1CCC(=O)C2` the value was 55.5%; for `CC1=CC(C)(C)NC(=S)N1c1ccc(Cl)cc1`, 109% and 100%; for `Cc1cc(N2CCCCC2)nc(NCc2cc(Nc3ccnc4cc(Cl)ccc34)ccc2F)n1`, -72.7% (active). On to `CCCCCCCC/C=C\CCCCCCCCOc1ccccc1CC(=O)NCC[N+]1(C)CCOCC1`, for which the growth is 17.3%. `COc1nc2ccc(C)cc2cc1/C=[N+](\[O-])c1ccccc1`: the growth was 96%.
